Legend:
Assay in all cases: log2 ratio of Biotin-Ahx-Ub-VS probe labelling (fragment/DMSO); higher = less target engagement (more negative = stronger competition), active = hit call of the paper (q ≤ 0.05, log2 ratio ≤ -1)
Details in all cases: compound concentration: 200 uM; treatment time: 3 h
[1] = target: USP34 (UniProt Q70CQ2)
Procedure, shortened: (§1)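 Labelled DUBs from HEK293T lysate were NeutrAvidin-enriched, digested with LysC and trypsin, and run by diaPASEF LC-MS/MS. Before that, each 495 µg sample in Tris/CHAPS/IGEPAL buffer with protease inhibitors was treated in triplicate with fragment at 200 µM or vehicle for 3 h, then with Biotin-Ahx-Ub-VS at 0.5 µM final for 1 h. Values are average log2 ratios of fragment over vehicle by unpaired t-test, based on global-median-normalised Spectronaut label-free quantities from proteins with ≥2 unique peptides.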

[2] = target: T1, USP36 (UniProt Q9P275)
T1 sequence (whole entry): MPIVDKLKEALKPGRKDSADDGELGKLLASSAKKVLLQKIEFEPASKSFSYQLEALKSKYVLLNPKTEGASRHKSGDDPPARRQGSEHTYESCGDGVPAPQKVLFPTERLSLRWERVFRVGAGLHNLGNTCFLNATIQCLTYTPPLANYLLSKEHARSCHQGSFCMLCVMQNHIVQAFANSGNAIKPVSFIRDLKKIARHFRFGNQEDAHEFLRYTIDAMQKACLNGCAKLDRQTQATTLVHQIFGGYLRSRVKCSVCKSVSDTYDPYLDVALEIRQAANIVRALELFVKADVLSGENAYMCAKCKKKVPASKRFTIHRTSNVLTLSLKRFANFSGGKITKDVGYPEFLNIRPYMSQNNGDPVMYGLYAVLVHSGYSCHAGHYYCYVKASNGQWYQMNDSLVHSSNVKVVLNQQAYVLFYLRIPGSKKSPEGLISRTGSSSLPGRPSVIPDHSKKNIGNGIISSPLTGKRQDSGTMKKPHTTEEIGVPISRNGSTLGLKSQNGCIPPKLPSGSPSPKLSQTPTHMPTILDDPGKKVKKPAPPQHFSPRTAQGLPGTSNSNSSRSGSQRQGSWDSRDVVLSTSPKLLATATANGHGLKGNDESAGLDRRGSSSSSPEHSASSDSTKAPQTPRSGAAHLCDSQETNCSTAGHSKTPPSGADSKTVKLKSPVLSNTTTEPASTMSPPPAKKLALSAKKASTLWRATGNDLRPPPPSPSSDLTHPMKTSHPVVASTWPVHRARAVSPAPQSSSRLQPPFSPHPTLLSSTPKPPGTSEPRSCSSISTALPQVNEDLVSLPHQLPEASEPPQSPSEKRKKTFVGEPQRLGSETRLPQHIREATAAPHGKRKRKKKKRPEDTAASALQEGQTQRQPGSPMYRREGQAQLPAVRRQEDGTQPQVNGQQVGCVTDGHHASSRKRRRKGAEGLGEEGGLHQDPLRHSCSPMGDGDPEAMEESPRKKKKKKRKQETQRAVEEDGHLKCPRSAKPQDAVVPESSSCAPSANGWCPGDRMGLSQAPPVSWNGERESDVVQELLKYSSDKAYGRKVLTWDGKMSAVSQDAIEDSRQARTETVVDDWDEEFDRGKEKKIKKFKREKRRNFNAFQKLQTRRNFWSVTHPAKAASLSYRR
Procedure, shortened: as §1

[3] = target: T2, USP38 (UniProt Q8NB14)
T2 sequence (whole entry): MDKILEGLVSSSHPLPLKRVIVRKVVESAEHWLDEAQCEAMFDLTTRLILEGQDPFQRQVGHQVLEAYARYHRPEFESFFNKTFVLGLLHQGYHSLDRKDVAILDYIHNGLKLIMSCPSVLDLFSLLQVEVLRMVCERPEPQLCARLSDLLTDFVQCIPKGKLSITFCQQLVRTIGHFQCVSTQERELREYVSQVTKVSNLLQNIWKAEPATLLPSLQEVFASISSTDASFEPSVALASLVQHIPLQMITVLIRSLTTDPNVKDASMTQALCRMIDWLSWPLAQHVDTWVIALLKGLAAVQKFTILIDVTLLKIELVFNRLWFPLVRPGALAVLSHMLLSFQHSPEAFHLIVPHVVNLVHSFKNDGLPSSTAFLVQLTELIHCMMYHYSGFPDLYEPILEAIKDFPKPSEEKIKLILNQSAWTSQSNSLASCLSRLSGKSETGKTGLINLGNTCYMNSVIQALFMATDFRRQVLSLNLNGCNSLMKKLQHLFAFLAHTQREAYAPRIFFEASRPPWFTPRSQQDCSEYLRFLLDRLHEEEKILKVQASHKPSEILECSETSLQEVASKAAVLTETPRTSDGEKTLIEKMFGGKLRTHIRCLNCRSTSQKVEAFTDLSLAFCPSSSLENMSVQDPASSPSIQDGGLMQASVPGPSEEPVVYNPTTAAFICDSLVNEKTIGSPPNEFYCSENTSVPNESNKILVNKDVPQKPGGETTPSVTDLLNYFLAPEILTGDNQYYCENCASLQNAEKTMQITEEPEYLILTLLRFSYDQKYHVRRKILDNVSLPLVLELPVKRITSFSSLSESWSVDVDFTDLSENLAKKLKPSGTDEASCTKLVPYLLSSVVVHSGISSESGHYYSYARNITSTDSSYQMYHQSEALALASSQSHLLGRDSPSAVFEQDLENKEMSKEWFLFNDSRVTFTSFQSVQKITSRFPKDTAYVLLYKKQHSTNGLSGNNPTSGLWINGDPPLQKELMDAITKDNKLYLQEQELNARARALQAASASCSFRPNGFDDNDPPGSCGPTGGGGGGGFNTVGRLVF
Procedure, shortened: as §1

[4] = target: T3, USP39 (UniProt Q53GS9)
T3 sequence (whole entry): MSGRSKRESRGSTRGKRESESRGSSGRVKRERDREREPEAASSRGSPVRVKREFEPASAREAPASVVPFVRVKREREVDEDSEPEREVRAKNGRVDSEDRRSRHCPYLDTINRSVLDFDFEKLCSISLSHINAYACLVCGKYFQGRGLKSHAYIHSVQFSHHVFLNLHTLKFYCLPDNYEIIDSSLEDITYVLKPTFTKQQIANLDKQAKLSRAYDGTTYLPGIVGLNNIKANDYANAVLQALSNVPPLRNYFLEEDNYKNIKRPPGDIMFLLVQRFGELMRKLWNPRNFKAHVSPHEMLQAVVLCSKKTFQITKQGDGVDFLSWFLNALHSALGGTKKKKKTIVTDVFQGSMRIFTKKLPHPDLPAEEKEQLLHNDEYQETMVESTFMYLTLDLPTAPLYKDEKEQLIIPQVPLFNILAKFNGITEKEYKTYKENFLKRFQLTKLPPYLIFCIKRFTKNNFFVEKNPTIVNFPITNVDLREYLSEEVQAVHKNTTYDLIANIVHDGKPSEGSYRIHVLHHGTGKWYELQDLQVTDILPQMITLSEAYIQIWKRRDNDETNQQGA
Procedure, shortened: as §1

[5] = target: T4, USP4 (UniProt Q13107)
T4 sequence (whole entry): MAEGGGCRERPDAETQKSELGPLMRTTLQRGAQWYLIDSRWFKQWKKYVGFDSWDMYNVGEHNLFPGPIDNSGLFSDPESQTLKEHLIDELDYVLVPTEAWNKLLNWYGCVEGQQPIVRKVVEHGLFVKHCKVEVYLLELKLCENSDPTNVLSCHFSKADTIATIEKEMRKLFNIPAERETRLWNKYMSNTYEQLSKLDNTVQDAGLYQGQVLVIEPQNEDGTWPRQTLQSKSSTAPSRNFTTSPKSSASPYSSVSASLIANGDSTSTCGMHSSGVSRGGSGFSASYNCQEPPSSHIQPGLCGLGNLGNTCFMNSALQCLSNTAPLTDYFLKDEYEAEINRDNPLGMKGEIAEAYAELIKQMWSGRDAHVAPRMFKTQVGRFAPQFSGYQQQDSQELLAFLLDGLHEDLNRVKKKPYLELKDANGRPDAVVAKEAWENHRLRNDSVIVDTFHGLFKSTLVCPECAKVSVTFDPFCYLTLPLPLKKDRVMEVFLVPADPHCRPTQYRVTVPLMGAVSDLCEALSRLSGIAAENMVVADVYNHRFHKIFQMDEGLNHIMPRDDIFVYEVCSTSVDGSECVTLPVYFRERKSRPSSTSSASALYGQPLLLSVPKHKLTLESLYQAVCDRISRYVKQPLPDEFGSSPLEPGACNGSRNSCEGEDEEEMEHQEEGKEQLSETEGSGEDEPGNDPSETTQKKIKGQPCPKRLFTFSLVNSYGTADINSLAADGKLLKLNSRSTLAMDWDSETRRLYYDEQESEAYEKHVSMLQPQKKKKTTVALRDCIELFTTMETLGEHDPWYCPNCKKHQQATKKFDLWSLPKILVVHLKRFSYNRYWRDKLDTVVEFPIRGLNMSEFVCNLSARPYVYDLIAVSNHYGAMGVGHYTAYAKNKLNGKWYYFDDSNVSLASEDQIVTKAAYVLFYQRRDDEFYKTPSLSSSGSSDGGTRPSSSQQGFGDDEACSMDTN
Procedure, shortened: as §1

Measured: log2 ratio of Biotin-Ahx-Ub-VS probe labelling

Sequence of USP34 (Q70CQ2 whole entry, the tested form may be a part): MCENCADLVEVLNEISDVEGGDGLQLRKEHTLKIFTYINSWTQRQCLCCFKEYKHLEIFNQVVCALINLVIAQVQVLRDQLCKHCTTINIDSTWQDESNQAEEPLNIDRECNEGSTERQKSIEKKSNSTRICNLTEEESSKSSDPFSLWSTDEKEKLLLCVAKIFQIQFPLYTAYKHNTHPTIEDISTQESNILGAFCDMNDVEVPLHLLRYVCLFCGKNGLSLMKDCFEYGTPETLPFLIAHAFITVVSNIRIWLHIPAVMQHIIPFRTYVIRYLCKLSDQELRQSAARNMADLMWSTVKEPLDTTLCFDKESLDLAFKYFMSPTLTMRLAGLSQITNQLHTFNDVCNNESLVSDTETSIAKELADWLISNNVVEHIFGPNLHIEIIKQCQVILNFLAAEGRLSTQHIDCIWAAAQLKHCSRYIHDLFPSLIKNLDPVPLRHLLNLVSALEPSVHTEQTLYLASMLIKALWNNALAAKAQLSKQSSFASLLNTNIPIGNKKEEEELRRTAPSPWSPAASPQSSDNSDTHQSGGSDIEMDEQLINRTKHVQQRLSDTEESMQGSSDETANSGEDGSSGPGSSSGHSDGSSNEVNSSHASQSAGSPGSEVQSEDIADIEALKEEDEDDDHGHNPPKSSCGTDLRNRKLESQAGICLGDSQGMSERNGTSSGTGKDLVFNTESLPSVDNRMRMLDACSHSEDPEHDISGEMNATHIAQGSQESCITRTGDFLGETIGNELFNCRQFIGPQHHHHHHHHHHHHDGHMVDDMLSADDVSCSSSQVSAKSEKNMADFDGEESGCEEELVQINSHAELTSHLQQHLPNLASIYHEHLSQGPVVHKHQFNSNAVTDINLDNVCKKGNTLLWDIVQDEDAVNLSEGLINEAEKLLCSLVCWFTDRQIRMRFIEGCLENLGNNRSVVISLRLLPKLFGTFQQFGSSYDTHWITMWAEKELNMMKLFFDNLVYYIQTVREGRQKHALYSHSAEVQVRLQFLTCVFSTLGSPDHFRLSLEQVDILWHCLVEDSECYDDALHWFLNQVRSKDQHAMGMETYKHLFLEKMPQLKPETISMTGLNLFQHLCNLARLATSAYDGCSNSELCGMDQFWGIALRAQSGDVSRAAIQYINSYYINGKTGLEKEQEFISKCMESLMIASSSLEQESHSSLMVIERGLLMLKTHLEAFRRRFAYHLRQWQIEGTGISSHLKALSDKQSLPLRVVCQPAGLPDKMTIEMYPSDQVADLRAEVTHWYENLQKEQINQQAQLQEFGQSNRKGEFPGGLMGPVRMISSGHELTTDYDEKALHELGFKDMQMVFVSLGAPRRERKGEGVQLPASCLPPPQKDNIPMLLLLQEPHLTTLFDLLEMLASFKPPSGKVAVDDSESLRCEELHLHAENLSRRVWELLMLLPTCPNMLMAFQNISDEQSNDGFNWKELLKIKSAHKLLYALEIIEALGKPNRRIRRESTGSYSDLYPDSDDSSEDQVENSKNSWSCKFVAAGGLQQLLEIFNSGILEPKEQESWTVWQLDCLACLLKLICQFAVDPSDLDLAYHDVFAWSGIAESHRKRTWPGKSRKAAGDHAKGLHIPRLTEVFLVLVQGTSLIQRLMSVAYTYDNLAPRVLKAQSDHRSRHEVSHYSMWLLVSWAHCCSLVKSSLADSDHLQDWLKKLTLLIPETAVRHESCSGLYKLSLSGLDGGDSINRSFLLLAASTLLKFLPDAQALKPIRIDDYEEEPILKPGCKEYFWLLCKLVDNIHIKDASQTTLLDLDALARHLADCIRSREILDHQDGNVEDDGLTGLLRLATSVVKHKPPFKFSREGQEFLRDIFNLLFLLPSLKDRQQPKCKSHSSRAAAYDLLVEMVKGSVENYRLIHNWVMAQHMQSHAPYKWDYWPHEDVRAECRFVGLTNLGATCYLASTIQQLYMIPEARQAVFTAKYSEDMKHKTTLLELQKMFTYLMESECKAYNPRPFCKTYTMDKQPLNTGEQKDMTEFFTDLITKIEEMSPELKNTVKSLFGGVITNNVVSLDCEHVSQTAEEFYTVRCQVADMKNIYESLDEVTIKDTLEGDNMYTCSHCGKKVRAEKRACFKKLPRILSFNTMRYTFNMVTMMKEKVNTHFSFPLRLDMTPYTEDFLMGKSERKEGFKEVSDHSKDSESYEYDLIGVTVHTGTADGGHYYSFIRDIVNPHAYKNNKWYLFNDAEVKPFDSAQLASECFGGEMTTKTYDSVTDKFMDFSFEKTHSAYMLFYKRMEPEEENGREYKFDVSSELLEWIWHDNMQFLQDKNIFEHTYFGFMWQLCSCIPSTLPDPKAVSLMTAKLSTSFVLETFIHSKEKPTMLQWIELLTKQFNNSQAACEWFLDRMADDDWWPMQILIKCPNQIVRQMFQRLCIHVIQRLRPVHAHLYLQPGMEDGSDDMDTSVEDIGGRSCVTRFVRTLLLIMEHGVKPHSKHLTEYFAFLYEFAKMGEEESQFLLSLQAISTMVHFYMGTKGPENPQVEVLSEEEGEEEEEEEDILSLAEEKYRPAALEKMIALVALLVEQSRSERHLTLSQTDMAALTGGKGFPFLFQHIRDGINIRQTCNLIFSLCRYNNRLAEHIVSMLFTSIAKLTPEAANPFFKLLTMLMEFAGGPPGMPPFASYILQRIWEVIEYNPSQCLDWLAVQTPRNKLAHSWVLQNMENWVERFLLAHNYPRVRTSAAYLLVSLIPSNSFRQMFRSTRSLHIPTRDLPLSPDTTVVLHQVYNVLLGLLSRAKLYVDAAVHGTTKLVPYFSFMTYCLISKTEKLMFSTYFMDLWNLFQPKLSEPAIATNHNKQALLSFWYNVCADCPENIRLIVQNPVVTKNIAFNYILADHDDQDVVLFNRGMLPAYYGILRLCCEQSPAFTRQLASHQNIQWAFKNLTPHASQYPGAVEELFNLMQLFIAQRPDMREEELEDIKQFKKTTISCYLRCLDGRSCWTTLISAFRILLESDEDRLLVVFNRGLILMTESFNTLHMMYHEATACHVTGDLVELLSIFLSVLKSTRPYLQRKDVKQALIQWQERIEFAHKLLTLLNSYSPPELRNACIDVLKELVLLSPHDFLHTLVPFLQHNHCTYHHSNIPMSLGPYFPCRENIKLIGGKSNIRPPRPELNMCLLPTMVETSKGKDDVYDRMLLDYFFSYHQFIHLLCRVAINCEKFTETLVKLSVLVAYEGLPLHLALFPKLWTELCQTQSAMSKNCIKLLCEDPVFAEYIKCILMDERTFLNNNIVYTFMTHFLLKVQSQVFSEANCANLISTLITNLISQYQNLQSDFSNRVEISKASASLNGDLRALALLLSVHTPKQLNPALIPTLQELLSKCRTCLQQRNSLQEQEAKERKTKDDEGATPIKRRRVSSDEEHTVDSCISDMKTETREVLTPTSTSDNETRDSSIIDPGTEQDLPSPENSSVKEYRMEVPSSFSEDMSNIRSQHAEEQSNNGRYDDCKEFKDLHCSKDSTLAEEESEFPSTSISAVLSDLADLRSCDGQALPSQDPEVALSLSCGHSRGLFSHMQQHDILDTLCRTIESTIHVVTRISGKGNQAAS

CS(=O)(=O)N1CCCN(C(=O)CCl)CC1
inactive: [1] -0.016 | [2] -0.255 | [3] -0.0208 | [4] 0.0871 | [5] -0.0865

Reference: the supplement of paper PMC11732987, “Enantioselective OTUD7B fragment discovery through chemoproteomics screening and high-throughput optimisation” (Communications Chemistry, 2025)
